Data on 14 compounds can be found in PubChem BioAssay.

Test [1] concerns XIP peptide (Xip251-270) binding. Nature of the test: XIP fragment 251-270 binding compounds – biochemical, small-molecule microarray, fluorescence 635/667 nm, 0.1 µg/mL protein, primary screen (AID 1182). To be noted: fluorescent protein binding, 635 nm, higher = more signal, called active from +8 up or from −8 down.
The test system of test [2] is XIP peptide (Xip251-270). The test can be described thus: compounds binding XIP fragment 251-270 – biochemical, small-molecule microarray, fluorescence 635/667 nm, 0.5 µg/mL protein, primary screen (AID 1183). The following applies: fluorescence 635 nm, higher = more signal.
Test [3] in a line: blood-stage malaria parasite viability loss – strain 3D7, DAPI fluorescence, 100 nL, primary screen (AID 1184).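 Also: parasites grown inside human red blood cells in medium with human serum.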 The following applies: P. falciparum 3D7 growth, 3 d, higher = more signal.
The target of test [4] is Homeobox protein Hox-A13 (Mus musculus) (UniProt Q62424). The test can be described thus: disruptors of Hoxa13 oligonucleotide interaction – biochemical, fluorescence polarization, labeled oligonucleotide, primary screen (AID 1185). To be noted: Hoxa13:DNA binding, 15 min, higher = more signal, called active from +8 up or from −8 down. A general note: Fluorescence polarisation rises when a labelled molecule tumbles more slowly, as on binding a larger partner.
Chain of Homeobox protein Hox-A13 (Mus musculus) (Q62424 whole entry, looked up): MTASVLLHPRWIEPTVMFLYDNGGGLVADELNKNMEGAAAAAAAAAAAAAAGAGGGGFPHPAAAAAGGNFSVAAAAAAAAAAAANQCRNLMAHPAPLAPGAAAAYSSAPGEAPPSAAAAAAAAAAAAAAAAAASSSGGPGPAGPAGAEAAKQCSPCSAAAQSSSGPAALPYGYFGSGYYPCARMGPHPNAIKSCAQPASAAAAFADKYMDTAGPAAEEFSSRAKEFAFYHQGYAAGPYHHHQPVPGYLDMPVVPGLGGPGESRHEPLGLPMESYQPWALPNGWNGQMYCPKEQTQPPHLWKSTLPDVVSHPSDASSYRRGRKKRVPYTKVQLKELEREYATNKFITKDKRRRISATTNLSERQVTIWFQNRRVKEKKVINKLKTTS

The nature of test [5]: blockers of DNA damage checkpoint Chk1 activation – imaging, HeLa, hydroxyurea, phospho-Chk1 antibody, percent positive cells, primary screen (AID 1186). The following applies: hydroxyurea-induced phospho-Chk1 immunofluorescence imaging, higher = more signal.
Test [6] in a line: blockers of DNA damage checkpoint Chk1 activation – imaging, HeLa, hydroxyurea, phospho-Chk1 nuclear intensity, primary screen (AID 1187). To be noted: hydroxyurea-induced phospho-Chk1 immunofluorescence imaging, higher = more signal.

Active and inactive are the calls of the source. Unless noted, no rule for the calls is given here.

In the case of `COCCOC(=O)N1C(=O)[C@@]2(c3cc(C#CCNC(N)=O)ccc31)[C@H](C(=O)N1CCc3cc(OC)c(OC)cc3C1)[C@H]1C(=O)O[C@H](c3ccccc3)[C@H](c3ccccc3)N1[C@@H]2c1ccc(OCCO)cc1`, the figures for the composite z-score in test [1] and in test [2] were 0.034 (inactive) and 0.616, respectively. For the same compound, the z-score in test [3] was -1.3; in test [4] it was 1.53 (inactive); in test [5], -0.184 (inactive); in test [6], -0.0927 (inactive).

Take `CCOC(=O)C1=CC[C@@H](c2ccccc2Cl)N(S(=O)(=O)c2ccc(C)cc2)C1`: the composite z-score was 0.792 (inactive) in test [1] and 0.488 in test [2]. The z-score in test [3] was -2.06; in test [4], -2.78 (inactive); in test [5], -1.55 (inactive); in test [6] it was -1.77 (inactive).

For `CC(C)OC(=O)CC(=O)CC(O)c1ccc(C#N)cc1` (centres undefined), the composite z-score is 3.17 (inactive) in test [1] and 0.21 in test [2]. The z-score was 0.393 in test [3], -0.306 (inactive) in test [4], -1.26 (inactive) in test [5] and -1.44 (inactive) in test [6].

For `Cc1ccc(S[C@]2(C(=O)NCc3ccccc3)CC(=O)N(Cc3ccccc3Cl)[C@@H]2c2ccc(CO)cc2I)cc1`, the composite z-score in test [1] is 0.935 (inactive); in test [2], 0.348. Moreover, the z-score is -0.496 in test [3], -1.91 (inactive) in test [4], 0.0452 (inactive) in test [5] and 0.0687 (inactive) in test [6].

As to `CCCNC(=O)[C@@]1(c2ccc([N+](=O)[O-])cc2)CC(=O)N(CC23CC4CC(CC(C4)C2)C3)[C@@H]1c1ccc(CO)cc1`, the composite z-score is 0.462 (inactive) in test [1] and 0.424 in test [2]. Further, the z-score in test [3] was 0.0816; in test [4], -4.89 (inactive); in test [5], -0.29 (inactive); in test [6] it was -0.683 (inactive).

With `CCC[C@@H]1C=C(C(=O)O)[C@H](c2ccc(C)cc2)N1S(=O)(=O)c1ccc(C)cc1`, the composite z-score in test [1] was -0.0617 (inactive); in test [2] it was 0.884. For the same compound, the z-score in test [3] was 0.977; in test [4], -3.27 (inactive); in test [5], 0.941 (inactive); in test [6], 1.34 (inactive).

In the case of `COC(=O)[C@@]1(Cc2ccc(OC)cc2)[C@H]2c3cc(C(=O)N4CCCC4)n(Cc4cc(F)cc5c4OCOC5)c3C[C@H]2CN1C(=O)c1ccccc1`, the composite z-score is 0.365 (inactive) in test [1] and 0.857 in test [2]. Also, the z-score in test [3] was -1.72; in test [4], -6.08 (inactive); in test [5], 0.127 (inactive); in test [6], -0.271 (inactive).

For `C=CCOC(=O)[C@@H]1[C@H]2C(=O)O[C@H](c3ccccc3)[C@H](c3ccccc3)N2[C@H](c2ccc(OCCOC(=O)[C@@H]3C[C@@H]4C(=O)N[C@@H](Cc5ccccc5)C(=O)N4[C@@H]3c3cccc(OCCO)c3)cc2)[C@@]12C(=O)Nc1ccc(I)cc12`, the figures for the composite z-score in test [1] and in test [2] were 0.299 (inactive) and 0.738, respectively. Also, the z-score in test [3] was -1.69; in test [4], -0.282 (inactive); in test [5], 0.0948 (inactive); in test [6] it was 0.608 (inactive).

With `COCCOC(=O)N1C(=O)[C@@]2(c3cc(C#CCCO)ccc31)[C@H](C(=O)NC[C@H](O)c1ccccc1)[C@H]1C(=O)O[C@H](c3ccccc3)[C@H](c3ccccc3)N1[C@@H]2c1ccc(O)cc1`, the composite z-score in test [1] is -0.246 (inactive); in test [2] it was 0.692. In addition, the z-score in test [3] is 0.363; in test [4], -3.53 (inactive); in test [5] it was -0.392 (inactive); in test [6], -0.542 (inactive).

In the case of `COC(=O)c1ccc(OC)c(/C=C\CC(OC(C)=O)c2ccccc2)c1` (centres undefined), the composite z-score in test [1] is 0.322 (inactive); in test [2], 0.501. Besides, the z-score is 0.0859 in test [3], -2.35 (inactive) in test [4], 0.237 (inactive) in test [5] and 0.328 (inactive) in test [6].

In the case of `C=C[C@@H](COC(C)=O)N(Cc1ccccc1[N+](=O)[O-])S(=O)(=O)c1ccc(Br)cc1`, the composite z-score in test [1] is 2.18 (inactive); in test [2] it was 0.387. Moreover, the z-score in test [3] was -0.43; in test [4] it was -2.89 (inactive); in test [5] it was -0.472 (inactive); in test [6], -0.567 (inactive).

For `COc1ccc(C(O)C2C=CC3C(=O)N(c4ccccc4)C(=O)C3N2Nc2ccc([N+](=O)[O-])cc2)cc1OCc1ccccc1` (centres undefined), the results for the composite z-score in test [1] and in test [2] were 0.522 (inactive) and 0.891, respectively. Moreover, the z-score in test [3] is -0.303; in test [4], -1.46 (inactive); in test [5] it was -0.105 (inactive); in test [6], -1.67 (inactive).

Consider `CC(=O)NCCCC[C@@H]1NC(=O)[C@H]2C[C@@H](C(=O)NCCCCCC[N+](C)(C)C)[C@@H](c3cccc(OCCO)c3)N2C1=O`, for which the composite z-score in test [1] was 1.87 (inactive); in test [2] it was 0.893. Also, the z-score is -1.26 in test [3], -4.59 (inactive) in test [4], -0.372 (inactive) in test [5] and -0.255 (inactive) in test [6].

On to `O=C1N(CCS(=O)(=O)c2ccccc2)Cc2ccccc2C[C@]12N=C(c1ccc(OCCCO)cc1)O[C@@H]2c1ccccc1`, for which the composite z-score in test [1] is 0.194 (inactive); in test [2], 0.789. The z-score is -2.34 in test [3], -2.61 (inactive) in test [4], -0.719 (inactive) in test [5] and -0.709 (inactive) in test [6].
